From PubChem BioAssay
Rows were chosen to be rich in hits. Some 10% of all compounds tested hit in one or more screens of this group.
Pf growth 96h: Primary qHTS for delayed death inhibitors of the malarial parasite plastid, 96 hour incubation. P. falciparum luciferase reporter growth, 96 h. Potency, µM (top dose mostly 28.7 µM), inactives show at the top dose activity change, negative = inhibition, most hits filed as inhibitors. hit rate 6.9% among 320,000. AID 504834, 2011; active = well fitted inhibition curve with a large enough effect; inconclusive = small, poorly fitted or top-dose-only effect, or another doubt; inactive = no such curve, though single readings can be large or run the other way; also: % is scaled to controls: 0 for no effect and ±100 for the full control effect
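Delayed-death screen, second-generation endpoint: infected erythrocytes, 2% hematocrit, 0.05% parasitemia final; 96 hours at 37 C, 5% CO2; luciferase detection reagent; luminescence decrease equals reduced growth.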
SARS PLP yeast: qHTS of Yeast-based Assay for SARS-CoV PLP; Potency, µM (highest dose often 32.9 µM), for inactives: at the top dose activity, positive = growth rescue, hits mostly activators; hit rate 0.19% among 330,000; S. cerevisiae expressing SARS-CoV PLpro, growth rescue; also: 0% is about no effect; nearly all actives have a fitted effect of over 55% in size
Pf growth 48h: Primary qHTS for delayed death inhibitors of the malarial parasite plastid, 48 hour incubation. P. falciparum luciferase growth in erythrocytes, 48 h. Potency, µM (doses to about 28.7 µM), for the others: at the highest dose activity change, negative = inhibition, hits mostly inhibitors. AID 504832, 2011. hit rate 5.9% among 310,000; active = well fitted inhibition curve with a large enough effect; inconclusive = small, poorly fitted or top-dose-only effect, or another doubt; inactive = no such curve, though single readings can be large or run the other way; also: % is scaled to controls: 0 for no effect and ±100 for the full control effect
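Firefly luciferase activity from engineered P. falciparum reports growth; inhibitors lower the luminescent signal. Cultures contained 2% hematocrit erythrocytes at 0.1% final parasitemia.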
NS1 inh: qHTS Assay for Inhibitors of Influenza NS1 Protein Function. hit rate 0.4% among 270,000. AID 2326, 2010. Potency, µM (top dose mostly 46.1 µM), for the others: at the top dose activity, positive = more growth; also: actives are rising curves; nearly all actives have a fitted effect of over 50% in size
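Read-out: OD600 growth recovery of NS1-expressing budding yeast. Cells grown overnight at 30C in -URA glucose medium, washed, resuspended and diluted 1:100 in 2% galactose assay medium, pH 6.0. Same strain lacking NS1 served as positive control.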
Starred values were filed as active, the others as inactive; ? = inconclusive; . = no result shown. Unless noted, calls follow the shape of the full dose curve. Potency is read from the fitted curve at half-maximal effect.

SMILES | Pf growth 96h | SARS PLP yeast | Pf growth 48h | NS1 inh
CCCCC(=NCCc1c(C)[nH]c2ccccc12)C1=C(O)CC(c2ccccc2)CC1=O (stereo not drawn) | ? | -3% | 9.3µM* | .
O=C(CSc1nc2ccccc2s1)Nc1ccc(Cl)c(S(=O)(=O)N2CCOCC2)c1 | 4.7µM* | -23% | ? | 19%
CCN(CC)C(=O)c1[nH]cnc1C(=O)N[C@H](C)c1ccccc1 | 27% | -8% | 70% | .
CCC(NC(=O)c1cc(COc2cncc(Cl)c2)on1)c1ccc(C)cc1 (stereo not drawn) | 5.2µM* | 8% | 53% | -39%
Cc1cccc(CN2CCN(C(c3ccccc3)c3ccc(Cl)cc3)CC2)c1 (stereo not drawn) | 9.3µM* | -68% | ? | -11%
CCc1cc2c(=O)[nH]c(-c3ccccn3)nc2s1 | 3.3µM* | ? | ? | -88%
COCCN(Cc1cc2c(C)cc(C)cc2nc1Cl)C(=O)c1ccccc1F | 1.9µM* | 0% | ? | .
Cc1ccc(NC(=S)c2nc3ccccc3[nH]2)c(C)c1 | -9% | -50% | 17% | -51%
CCN(Cc1ccccc1)C(=O)Cn1c(=O)n(-c2ccc(OC)cc2OC)c(=O)c2c(C)c(C)sc21 | ? | -7% | ? | .
COC(=O)C1=CN(Cc2ccc(C)cc2)C=C(C(=O)OC)C1c1ccc(F)c(F)c1 | 15% | -5% | 6.6µM* | -8%
COc1ccc2ccc3c(c2c1)N=C[C@]1(O3)N(C)c2ccccc2C1(C)C | 6.6µM* | -11% | ? | 1%
COc1ccc(CN2CC(=O)N(c3ccccc3OC)C2=S)cc1OC | -5% | 0% | . | 1%
C=CCc1ccccc1OCC(O)CNC(=O)c1ccccc1C(=O)O (stereo not drawn) | 20% | 3% | 0% | -8%
CCOC(=O)C1CCN(S(=O)(=O)c2ccc3[nH]c4c(c3c2)CCCC4)CC1 | 10µM* | 15% | -17% | -2%
CCn1c(/C=C/N(C)c2ccccc2)[n+](CC)c2ccc(Cl)cc21 | 0.13µM* | 1% | 0.74µM* | 3%
COc1ccccc1CCN1C(=S)NC(C)(C)CC1(C)O (stereo not drawn) | 9.3µM* | 9% | ? | -36%
Cn1cnc2c1c(=O)n(Cc1ccc(Cl)cc1Cl)c(=O)n2C | 9.3µM* | -4% | -6% | -33%
CCOc1ccc(NS(=O)(=O)c2ccc(C(=O)NCC(c3ccc(OC)cc3)N3CCCC3)cc2)cc1 (stereo not drawn) | 13µM* | 1% | 13µM* | .
CCOC(=O)C1CCCN(C(=O)c2ccccc2Oc2ccccc2)C1 (stereo not drawn) | 1.3µM* | -2% | -17% | -7%
Cn1nc(C(=O)NC2CCCCC2)c2c1-c1ccccc1S(=O)(=O)C2 | 18% | 2% | 3% | 16%
CCOC(CCn1c(SCc2cccc([N+](=O)[O-])c2)nc2ccccc2c1=O)OCC | -2% | -11% | ? | -14%
Cc1ccc2c(CSc3nc4ccccc4c(=O)n3CCCO)cc(=O)oc2c1C | ? | 1% | ? | 0%
O=C1CC(C(=O)N(c2ccccc2)C(C(=O)NC2CCCC2)c2ccncc2)CS1 (stereo not drawn) | 6% | -1% | 0% | 2%
CCOc1ccc(S(=O)(=O)N2CCOCC2)cc1NC(=O)CN1C(=O)NC2(CCCCC2)C1=O | 0% | -7% | -9% | .
COc1cc(C(=O)NNC(=O)CN2C(=O)NC(C)(c3ccc(C)cc3)C2=O)cc(OC)c1OC (stereo not drawn) | -25% | 1% | ? | .
SMILES | Pf growth 96h | SARS PLP yeast | Pf growth 48h | NS1 inh
Cc1ccc(CNC(=O)CN(C(=O)C2(C)CC(=O)N=C3C=CC=CN32)c2cc(C)ccc2C)cc1 (stereo not drawn) | -13% | -5% | -3% | 6%
O=[N+]([O-])c1ccc(N2CCN(S(=O)(=O)c3ccccc3)CC2)cc1NCc1ccco1 | 13µM* | 22% | -20% | 9%
CN1CCN(c2ccc(C(F)(F)F)cc2NC(=O)c2ccco2)CC1 | ? | 0% | 23% | 5%
Cc1noc(C)c1NC(=O)Nc1ccc2c(c1)C(=O)N([C@H](C)CO)C[C@H](C)[C@@H](CN(C)C(=O)NC1CCCCC1)O2 | . | 1% | . | .
COC(=O)[C@@]1(Cc2ccc(F)cc2)[C@H]2c3cc(C(=O)N(C)C)n(Cc4ccccn4)c3C[C@H]2CN1C(=O)c1ccccc1 | 2.9µM* | -17% | 3.3µM* | -17%
CC(C)NCC(O)COC1CCC(C(C)(C)C)CC1 (stereo not drawn) | ? | -11% | ? | .
COC(=O)CCC(=O)NC(=S)Nc1ccc(S(=O)(=O)N2CCCC2)cc1 | 22% | 5% | 7% | .
O=C1OC(Nc2nc(-c3ccc(F)cc3)cs2)c2ccccc21 (stereo not drawn) | ? | 0% | ? | 0%
COc1ccc(CNC(=O)c2coc(=O)c3ccccc23)c(OC)c1 | 7% | 1% | ? | 3%
CCCCOc1ccc(CN2CCCCC2)cc1 | -18% | 3% | 18% | 4%
